Laboratory results reported in PubChem BioAssay (NCI).
Values joined by “and” are separate entries in the source; they are usually repeats but may differ in a detail not shown here. Identical values can stand only once. Compounds without any hit were thinned out: in the full panel of roughly 79,000, 15% have a hit. The source holds several records for some structures; these can differ, active in one and inactive in another. Active and inactive are the calls of the source. Rule as the data show it: active = growth inhibition above about 70%; inactive = the rest.

Columns and labels:
[1] = NCI Yeast Anticancer Drug Screen. Data for the rad52 strain (AID 147);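 also: 0% = growth of vehicle-treated control cultures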; conditions: S. cerevisiae rad52 mutant growth inhibition, stronger effect = higher value
Summary of the method: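 The repair-mutant yeast strain was incubated with compounds, then growth was read and inhibition derived relative to vehicle.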

[2] = NCI Yeast Anticancer Drug Screen. Data for the wt1 strain (AID 149);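 also: 0% = growth of vehicle-treated wt1 cultures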; conditions: S. cerevisiae wt1 strain (SPY 50644) growth inhibition, stronger effect = higher value
Summary of the method: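 Readout: yeast growth inhibition, normalised to vehicle controls, in the wt1 strain exposed to test compounds.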

[3] = NCI Yeast Anticancer Drug Screen. Data for the rad50EPP+ strain (AID 151);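 also: 0% = growth of vehicle-treated control cultures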; conditions: S. cerevisiae rad50 mutant strain, stronger effect = higher value
Summary of the method: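 Vehicle-normalised growth inhibition; rad50EPP+ yeast strain, altered in DNA damage repair, compound-treated.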

[4] = NCI Yeast Anticancer Drug Screen. Data for the mgt1 strain (AID 153); conditions: S. cerevisiae mgt1 mutant growth inhibition, stronger effect = higher value
Summary of the method: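 Vehicle-normalized growth inhibition is determined in mgt1 yeast, a strain selected for a defined alteration in DNA repair or cell cycle control.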

[5] = NCI Yeast Anticancer Drug Screen. Data for the rad50 strain (AID 155);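 also: 0% = growth of vehicle-only cultures of the same strain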; conditions: S. cerevisiae rad50 strain growth inhibition, stronger effect = higher value
Summary of the method: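 Compounds were tested on a yeast strain with an engineered DNA damage repair alteration; the reported value is growth inhibition normalised to vehicle treatment.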

[6] = NCI Yeast Anticancer Drug Screen. Data for the mec2-1 strain (AID 157); conditions: S. cerevisiae mec2-1 strain, stronger effect = higher value
Summary of the method: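 Mutant yeast (mec2-1) grown with compound; growth inhibition relative to vehicle control reported.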

[7] = NCI Yeast Anticancer Drug Screen. Data for the sgs1 mgt1 strain (AID 161);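 also: 0% = growth of cultures given vehicle only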; conditions: S. cerevisiae sgs1 mgt1 strain, stronger effect = higher value
Summary of the method: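 Percent growth inhibition was derived by comparing compound-exposed mutant yeast with vehicle-exposed cultures. The strain carries alterations in DNA damage repair.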

[8] = NCI Yeast Anticancer Drug Screen. Data for the CLN2oe strain (AID 163);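 also: 0% = growth of vehicle-only control cultures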; conditions: S. cerevisiae CLN2oe strain, stronger effect = higher value
Summary of the method: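 Compounds are applied to yeast harbouring a defined cell-cycle control change; reduced growth compared with vehicle-treated controls gives the value.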

[9] = NCI Yeast Anticancer Drug Screen. Data for the cln2 rad14 strain (AID 165);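 also: 0% = growth equal to vehicle treated cultures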; conditions: S. cerevisiae cln2 rad14 strain, stronger effect = higher value
Summary of the method: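 Readout is yeast growth inhibition versus vehicle-treated controls, using a strain with cln2 and rad14 alterations exposed to compound.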

[10] = NCI Yeast Anticancer Drug Screen. Data for the bub3 strain (AID 167); conditions: S. cerevisiae bub3 mutant strain, stronger effect = higher value
Summary of the method: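 Growth of a checkpoint-deficient yeast mutant is measured after compound exposure. Values represent inhibition relative to vehicle.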

[11] = NCI Yeast Anticancer Drug Screen. Data for the wt2 strain (AID 169);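 also: 0% = growth of vehicle-treated yeast cultures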; conditions: S. cerevisiae wt2 strain growth inhibition, stronger effect = higher value
Summary of the method: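 Against vehicle-treated controls, the growth of yeast exposed to each compound was compared, and the inhibition was recorded.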

[12] = NCI Yeast Anticancer Drug Screen. Data for the mlh1 strain (AID 171);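 also: 0% = growth of vehicle-treated control cultures of the same strain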; conditions: S. cerevisiae mlh1 strain growth inhibition, stronger effect = higher value
Summary of the method: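 Measured: yeast growth. Reference: vehicle-treated controls. Organism: strain with a defined alteration affecting DNA damage repair or cell cycle control, treated with compound.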

[13] = NCI Yeast Anticancer Drug Screen. Data for the sgs1 strain (AID 173);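 also: 0% = growth of vehicle-only control cultures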; conditions: S. cerevisiae sgs1 mutant, stronger effect = higher value
Summary of the method: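 Each compound was added to cultures of the altered yeast strain. Growth was recorded, and inhibition was derived by comparison with vehicle controls.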

[14] = NCI Yeast Anticancer Drug Screen. Data for the mlh1 rad18 strain (AID 175); conditions: S. cerevisiae mlh1 rad18 strain growth inhibition, stronger effect = higher value
Summary of the method: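 Genetically defined yeast (DNA repair-deficient) exposed to compounds; growth inhibition determined relative to vehicle.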

[15] = NCI Yeast Anticancer Drug Screen. Data for the rad18 strain (AID 177); conditions: S. cerevisiae rad18 mutant growth inhibition, stronger effect = higher value
Summary of the method: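 Vehicle-treated cultures served as the baseline for scoring compound-induced growth inhibition in DNA-repair-mutant yeast.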

[16] = NCI Yeast Anticancer Drug Screen. Data for the rad14 strain (AID 159);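 also: 0% = growth of vehicle-treated control cultures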; conditions: S. cerevisiae rad14 strain growth inhibition, stronger effect = higher value
Summary of the method: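 Compound-treated yeast with a defined DNA-repair lesion; growth inhibition normalised to vehicle-treated cultures.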

[17] = at 5.0 µM (retest, dose inferred, filed as 0.5)
[18] = at 50.0 µM (retest, dose inferred, filed as 5.0)

Oc1cccc2cccnc12
growth inhibition ([1]; at 1.2 µM): 20% (inactive)
growth inhibition ([1]; at 3.7 µM): 91% (active)
growth inhibition ([1]; at 11.0 µM): 93% (active)
growth inhibition ([1]; at 33.0 µM): 94% (active)
growth inhibition ([1]; at 100.0 µM): 96% (active)
growth inhibition ([2]; at 1.2 µM): 27% (inactive)
growth inhibition ([2]; at 3.7 µM): 95% (active)
growth inhibition ([2]; at 11.0 µM): 99% (active)
growth inhibition ([2]; at 33.0 µM): 99% (active)
growth inhibition ([2]; at 100.0 µM): 98% (active)
growth inhibition ([3]; at 1.2 µM): -11% (inactive)
growth inhibition ([3]; at 3.7 µM): 93% (active)
growth inhibition ([3]; at 11.0 µM): 94% (active)
growth inhibition ([3]; at 33.0 µM): 94% (active)
growth inhibition ([3]; at 100.0 µM): 95% (active)
growth inhibition ([4]; at 1.2 µM): 4% (inactive)
growth inhibition ([4]; at 3.7 µM): 91% (active)
growth inhibition ([4]; at 11.0 µM): 96% (active)
growth inhibition ([4]; at 33.0 µM): 98% (active)
growth inhibition ([4]; at 100.0 µM): 97% (active)
growth inhibition ([5]; at 1.2 µM): 18% (inactive)
growth inhibition ([5]; at 3.7 µM): 85% (active)
growth inhibition [5, 17]: 78% (active) and 97% (active) and 96% (active)
growth inhibition ([5]; at 11.0 µM): 97% (active)
growth inhibition ([5]; at 33.0 µM): 97% (active)
growth inhibition [5, 18]: 99% (active)
growth inhibition ([5]; at 50.0 µM): 99.1% (active) [middle of 4 runs]
growth inhibition ([5]; at 100.0 µM): 96% (active)
growth inhibition ([6]; at 1.2 µM): 6% (inactive)
growth inhibition ([6]; at 3.7 µM): 85% (active)
growth inhibition ([6]; at 11.0 µM): 97% (active)
growth inhibition ([6]; at 33.0 µM): 99% (active)
growth inhibition [6, 18]: 99% (active) and 100% (active)
growth inhibition ([6]; at 50.0 µM): 99.1% (active) [middle of 4 runs]
growth inhibition ([6]; at 100.0 µM): 98% (active)
growth inhibition [7, 18]: -41% (inactive) and 100% (active) and 99% (active)
growth inhibition ([7]; at 50.0 µM): 95.5% (active) [middle of 5 runs]
growth inhibition ([8]; at 1.2 µM): -19% (inactive)
growth inhibition ([8]; at 3.7 µM): 86% (active)
growth inhibition ([8]; at 11.0 µM): 84% (active)
growth inhibition ([8]; at 33.0 µM): 94% (active)
growth inhibition ([8]; at 100.0 µM): 92% (active)
growth inhibition ([9]; at 50.0 µM): 95.5% (active) [middle of 5 runs]
growth inhibition ([10]; at 1.2 µM): -2% (inactive)
growth inhibition ([10]; at 3.7 µM): 63% (inactive)
growth inhibition ([10]; at 11.0 µM): 97% (active)
growth inhibition ([10]; at 33.0 µM): 98% (active)
growth inhibition [10, 18]: -8% (inactive) and 100% (active) and 99% (active)
growth inhibition ([10]; at 50.0 µM): 98.7% (active) [middle of 5 runs]
growth inhibition ([10]; at 100.0 µM): 98% (active)
growth inhibition ([11]; at 1.2 µM): 17% (inactive)
growth inhibition ([11]; at 3.7 µM): 84% (active)
growth inhibition ([11]; at 11.0 µM): 90% (active)
growth inhibition ([11]; at 33.0 µM): 95% (active)
growth inhibition ([11]; at 100.0 µM): 98% (active)
growth inhibition ([12]; at 1.2 µM): 1% (inactive)
growth inhibition ([12]; at 3.7 µM): 74% (active)
growth inhibition ([12]; at 11.0 µM): 97% (active)
growth inhibition ([12]; at 33.0 µM): 98% (active)
growth inhibition ([12]; at 100.0 µM): 98% (active)
growth inhibition ([13]; at 1.2 µM): 47% (inactive)
growth inhibition ([13]; at 3.7 µM): 94% (active)
growth inhibition ([13]; at 11.0 µM): 97% (active)
growth inhibition ([13]; at 33.0 µM): 98% (active)
growth inhibition ([13]; at 100.0 µM): 97% (active)
growth inhibition [14, 17]: 75% (active) [middle of 5 runs]
growth inhibition [14, 18]: 99% (active) and 96% (active)
growth inhibition ([14]; at 50.0 µM): 98.2% (active) [middle of 4 runs]
growth inhibition ([15]; at 1.2 µM): 30% (inactive)
growth inhibition ([15]; at 3.7 µM): 95% (active)
growth inhibition ([15]; at 11.0 µM): 97% (active)
growth inhibition ([15]; at 33.0 µM): 97% (active)
growth inhibition ([15]; at 100.0 µM): 97% (active)

O=C(c1ccccc1)C1C(c2ccccc2[N+](=O)[O-])N1C1CCCCC1 (stereo unspecified)
growth inhibition ([1]; at 1.2 µM): -1% (inactive)
growth inhibition ([1]; at 3.7 µM): 7% (inactive)
growth inhibition ([1]; at 11.0 µM): 30% (inactive)
growth inhibition ([1]; at 33.0 µM): 80% (active)
growth inhibition ([1]; at 100.0 µM): 89% (active)
growth inhibition ([2]; at 1.2 µM): -1% (inactive)
growth inhibition ([2]; at 3.7 µM): 1% (inactive)
growth inhibition ([2]; at 11.0 µM): 8% (inactive)
growth inhibition ([2]; at 33.0 µM): 41% (inactive)
growth inhibition ([2]; at 100.0 µM): 80% (active)
growth inhibition ([4]; at 1.2 µM): 1% (inactive)
growth inhibition ([4]; at 3.7 µM): 2% (inactive)
growth inhibition ([4]; at 11.0 µM): 10% (inactive)
growth inhibition ([4]; at 33.0 µM): 52% (inactive)
growth inhibition ([4]; at 100.0 µM): 83% (active)
growth inhibition ([5]; at 1.2 µM): 2% (inactive)
growth inhibition ([5]; at 3.7 µM): 3% (inactive)
growth inhibition [5, 17]: -2% (inactive)
growth inhibition ([5]; at 11.0 µM): 28% (inactive)
growth inhibition ([5]; at 33.0 µM): 71% (active)
growth inhibition [5, 18]: 72% (active)
growth inhibition ([5]; at 50.0 µM): 96.9% (active)
growth inhibition ([5]; at 100.0 µM): 84% (active)
growth inhibition ([6]; at 1.2 µM): 4% (inactive)
growth inhibition ([6]; at 3.7 µM): 10% (inactive)
growth inhibition [6, 17]: 1% (inactive)
growth inhibition ([6]; at 11.0 µM): 23% (inactive)
growth inhibition ([6]; at 33.0 µM): 66% (inactive)
growth inhibition [6, 18]: 58% (inactive)
growth inhibition ([6]; at 50.0 µM): 94.7% (active)
growth inhibition ([6]; at 100.0 µM): 88% (active)
growth inhibition ([16]; at 1.2 µM): -1% (inactive)
growth inhibition ([16]; at 3.7 µM): 3% (inactive)
growth inhibition ([16]; at 11.0 µM): 7% (inactive)
growth inhibition ([16]; at 33.0 µM): 13% (inactive)
growth inhibition ([16]; at 100.0 µM): 64% (inactive)
growth inhibition [7, 17]: 15% (inactive)
growth inhibition [7, 18]: 75% (active)
growth inhibition ([7]; at 50.0 µM): 93.6% (active)
growth inhibition ([8]; at 1.2 µM): -4% (inactive)
growth inhibition ([8]; at 3.7 µM): -2% (inactive)
growth inhibition ([8]; at 11.0 µM): 3% (inactive)
growth inhibition ([8]; at 33.0 µM): 38% (inactive)
growth inhibition ([8]; at 100.0 µM): 78% (active)
growth inhibition [9, 17]: -18% (inactive)
growth inhibition [9, 18]: 13% (inactive)
growth inhibition ([9]; at 50.0 µM): 83.2% (active)
growth inhibition ([10]; at 1.2 µM): -11% (inactive)
growth inhibition ([10]; at 3.7 µM): -2% (inactive)
growth inhibition [10, 17]: -4% (inactive)
growth inhibition ([10]; at 11.0 µM): -14% (inactive)
growth inhibition ([10]; at 33.0 µM): 70% (active)
growth inhibition [10, 18]: 72% (active)
growth inhibition ([10]; at 50.0 µM): 95% (active)
growth inhibition ([10]; at 100.0 µM): 87% (active)
growth inhibition ([11]; at 1.2 µM): 1% (inactive)
growth inhibition ([11]; at 3.7 µM): 3% (inactive)
growth inhibition ([11]; at 11.0 µM): 11% (inactive)
growth inhibition ([11]; at 33.0 µM): 62% (inactive)
growth inhibition ([11]; at 100.0 µM): 84% (active)
growth inhibition ([12]; at 1.2 µM): 4% (inactive)
growth inhibition ([12]; at 3.7 µM): 8% (inactive)
growth inhibition ([12]; at 11.0 µM): 19% (inactive)
growth inhibition ([12]; at 33.0 µM): 45% (inactive)
growth inhibition ([12]; at 100.0 µM): 90% (active)
growth inhibition ([13]; at 1.2 µM): 9% (inactive)
growth inhibition ([13]; at 3.7 µM): 21% (inactive)
growth inhibition ([13]; at 11.0 µM): 52% (inactive)
growth inhibition ([13]; at 33.0 µM): 85% (active)
growth inhibition ([13]; at 100.0 µM): 91% (active)
growth inhibition [14, 17]: 0% (inactive)
growth inhibition [14, 18]: 80% (active)
growth inhibition ([14]; at 50.0 µM): 96.2% (active)
growth inhibition ([15]; at 1.2 µM): 10% (inactive)
growth inhibition ([15]; at 3.7 µM): 23% (inactive)
growth inhibition ([15]; at 11.0 µM): 65% (inactive)
growth inhibition ([15]; at 33.0 µM): 88% (active)
growth inhibition ([15]; at 100.0 µM): 91% (active)
